Compound activity: PubChem BioAssay, National Center for Advancing Translational Sciences (NCATS)
Rows were chosen to be rich in hits. Some 19% of all compounds tested hit in one or more screens of this group.
DT40 TDP1 CPT – qHTS for Inhibitors of human tyrosyl-DNA phosphodiesterase 1 (TDP1): qHTS in cells in presence of CPT; 420,000 compounds, 12% hits; Potency, µM (highest dose often 46.2 µM), for the others: at the top dose activity change, negative = growth inhibition, actives largely listed as inhibitors; chicken DT40 Tdp1-/-;hTDP1 cells + 20 nM CPT, ATP luminescence, 48 h; AID 686979, 2013; further: nearly all actives have a fitted effect of over 55% in size
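Chicken DT40 Tdp1-/- cells complemented with human TDP1, 400 cells/well, exposed to compounds plus 20 nM camptothecin for at least 48 h at 37 C; viability read as ATP content by CellTiter-Glo luminescence.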
DT40 TDP1 no CPT – qHTS for Inhibitors of human tyrosyl-DNA phosphodiesterase 1 (TDP1): qHTS in cells in absence of CPT. DT40 Tdp1-/- hTDP1 cells, no CPT, ATP luminescence, 48 h. Potency, µM (doses to about 46.2 µM), inactives show at the top dose activity change, negative = growth inhibition, usual class: inhibitors. 420,000 compounds, 15% hits. AID 686978, 2013; further: nearly all actives have a fitted effect of over 55% in size
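Compound effects on proliferation are scored in DT40 Tdp1-/-;hTDP1 cells in the absence of CPT. ATP levels (CellTiter-Glo luminescence) are recorded after a ≥48 hr, 37 °C incubation.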
TDP1 block – qHTS Assay for Inhibitors of Tyrosyl-DNA Phosphodiesterase (TDP1) | recombinant TDP1, AlphaScreen DNA substrate cleavage | Potency, µM (top dose mostly 130 µM), for inactives: at the highest dose activity change, negative = inhibition, most hits filed as inhibitors | Tyrosyl-DNA phosphodiesterase 1 (Homo sapiens), Q9NUW8 | AID 485290, 2010 | 350,000 compounds, 0.28% hits; further: nearly all actives have a fitted effect of over 40% in size
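Compounds were preincubated with Tdp1 (1 nM final) for 15 min at room temperature before substrate (15 nM final) started a 5 min reaction; beads (10 ug/ml final) were then added for 10 min before AlphaScreen detection.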
Gal4-VP16 FLuc – VP16 counterscreen qHTS for inhibitors of ROR gamma transcriptional activity. Drosophila S2 Gal4-VP16 UAS-luciferase, luminescence, 20 h. Potency, µM (doses to about 53.6 µM), for inactives: at the top dose activity, negative = inhibition, hits mostly inhibitors. 310,000 compounds, 3.5% hits;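 further: Gal4-VP16 expression switched on by copper sulfate through the metallothionein promoter; nearly all actives have a fitted effect of over 50% in size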
RORgamma inh – qHTS for inhibitors of ROR gamma transcriptional activity. Nuclear receptor ROR-gamma (Mus musculus), P51450. Drosophila S2 Gal4-RORgamma UAS-luciferase reporter, 20 h. Potency, µM (doses to about 53.6 µM), for the others: top-dose activity change, negative = inhibition, hits mostly inhibitors. 310,000 compounds, 5.4% hits; further: nearly all actives have a fitted effect of over 60% in size
Target sequence (P51450 whole entry, looked up, the tested form may be a part): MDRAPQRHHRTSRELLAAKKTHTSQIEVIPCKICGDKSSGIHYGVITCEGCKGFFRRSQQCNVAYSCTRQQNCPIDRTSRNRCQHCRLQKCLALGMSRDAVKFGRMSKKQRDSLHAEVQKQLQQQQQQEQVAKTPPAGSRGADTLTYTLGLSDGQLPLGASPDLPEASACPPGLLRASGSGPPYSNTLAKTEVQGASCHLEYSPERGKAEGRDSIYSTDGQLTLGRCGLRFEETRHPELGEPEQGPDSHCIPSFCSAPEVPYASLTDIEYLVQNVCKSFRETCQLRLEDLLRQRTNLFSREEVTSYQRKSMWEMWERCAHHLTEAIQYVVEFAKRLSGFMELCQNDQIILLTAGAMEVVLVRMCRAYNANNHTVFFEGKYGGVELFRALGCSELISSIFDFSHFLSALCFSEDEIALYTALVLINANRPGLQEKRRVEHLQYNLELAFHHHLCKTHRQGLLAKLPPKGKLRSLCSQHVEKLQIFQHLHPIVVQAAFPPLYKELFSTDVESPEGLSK
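Read-out: Photinus luciferase luminescence; inhibitors lower reporter signal. Insect Schneider cells with Gal4-ROR gamma fusion under metallothionein promoter, UAS reporter; 700 uM final copper sulfate induction, 20 hr, ambient temperature.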
Starred values were filed as active, the others as inactive; ? = inconclusive; . = not tested or not shown; [ ] = remark or other dose. The call rests on the fitted dose curve; in most records, active means well fitted curve in the direction sought with a large enough effect; inconclusive means small, poorly fitted or top-dose-only effect, or another doubt; inactive means no such curve, though single readings can be large; an effect the other way counts as inactive or inconclusive. On the % scale 0 is the no-effect control and ±100 the full control effect; potency means the concentration at half of the fitted maximal effect.

SMILES	DT40 TDP1 CPT	DT40 TDP1 no CPT	TDP1 block	Gal4-VP16 FLuc	RORgamma inh
CSCC[C@H](NC(=O)[C@@H](NC(=O)[C@H](CCC(=O)O)NC(=O)[C@H](CCSC)NC(=O)[C@H](CC(N)=O)NC(=O)[C@H](CCC(=O)O)NC(=O)[C@H](CC(N)=O)NC(=O)[C@H](CO)NC(=O)[C@H](C)N)[C@@H](C)O)C(=O)O	.	.	11.5%	0.7%	3.1%
CC(C)(C)c1ccc(S(=O)(=O)NCCN2CCOCC2)cc1	-21.0%	-23.7%	.	.	.
CCOc1ccc(N(CC(=O)Nc2ccc(C)c(Cl)c2)S(C)(=O)=O)cc1	?	?	.	3.4%	30.7%
Nc1ccn(C2OC(COP(=O)(O)O)C(O)C2O)c(=O)n1 (stereo not given)	0.651µM*	1.16µM*	.	.	.
COc1cccc(-c2cncnc2NCc2cccnc2)c1	-9.7%	-26.3%	.	-6.2%	-0.2%
Cc1ccc(C)c2sc(NC(=O)c3nc4ccccc4s3)nc12	?	?	2.6%	1µM*	1µM*
CCNc1nc(Cl)nc(NC2CCCCC2)n1	-22.2%	-18.5%	.	?	24.5%[1.91 µM]
Cc1ccccc1OCc1n[nH]c(=S)n1-c1ccccc1	2.3%	8.3%	5.1%	8.91µM*	2.51µM*
CCOc1cc(/C=N/Nc2nnc(C)n2N)ccc1O	?	-7.4%	.	?	?
COc1cc2c(NC3CCN(C)CC3)nc(N3CCCN(C)CC3)nc2cc1OCCCCN(C)C	-24.8%	?	.	.	.
CC(C)N1CC(C(=O)Nc2ccc(Br)c(Cl)c2)CC1=O (stereo not given)	-5.6%	-21.7%	0.0%	1.4%	0.8%
CC1CN(C(=O)CSc2nnc(CNC(=O)c3ccc(S(=O)(=O)N(C)C)cc3)o2)CC(C)O1 (stereo not given)	-6.2%	-7.8%	0.4%	-3.1%	-7.2%
COc1ccc([C@H]2C[C@@H](n3cc(-c4ccc(F)cc4)nn3)[C@H](O)CN2C(=O)C2CCCCC2)cc1	?	8.2µM*	.	.	.
CC1Cn2c(C(=O)NCc3cccc(Br)c3)cc3cccc(c32)S1 (stereo not given)	?	?	-8.5%	.	.
CCCCn1c(Cc2ccccc2)n[nH]c1=S	-20.3%	?	0.0%	-24.3%[0.365 µM]	?
Cc1ccc(C(O)c2ncc(-c3ccc4ccccc4c3)[nH]2)cc1F (stereo not given)	29.1µM*	18.4µM*	.	.	.
COC(=O)c1ccc(CSc2ccc3nnc(-c4ccc(OC)cc4)n3n2)o1	.	.	-2.6%	16.4%[10 µM]	-24.6%
CCOC(=O)C1=CC[C@@H](c2ccc(OC)cc2)N(S(=O)(=O)c2ccc(C)cc2)[C@H]1CC	14.6µM*	18.4µM*	.	.	.
Cc1nc(SCC(=O)NCc2ccco2)[nH]c(=O)c1C	23.1µM*	-20.2%	-3.1%	1.1%	7.3%
CCc1n[nH]c(=S)n1/N=C/C(C)=C\c1ccccc1	13.6%	-22.5%	.	5.62µM*	7.08µM*
COc1ccc(-c2sc(NC(=O)c3ccc(C)cc3)nc2-c2ccc([N+](=O)[O-])cc2)cc1	23.1µM*	?	3.1%	-0.1%	-13.4%
CCOC(=O)c1c(-c2ccc(OC)c(OC)c2)csc1NC(=O)c1ccc(F)cc1	?	?	0.0%	.	.
COc1ccccc1N1CCN(C(=O)C(=O)c2cn(CC(=O)N3CCCC3)c3ccccc23)CC1	-4.7%	0.2%	6.4%	-0.3%	1.8%
N#Cc1ccccc1S(=O)(=O)NC(=O)[C@H]1O[C@@H](n2cnc3c(N)ncnc32)[C@H](O)[C@@H]1O	?	13µM*	.	.	.
O=C(NCCCc1nc2ccccc2n1Cc1ccc(Cl)cc1)C1CCCCC1	16.4µM*	20.6µM*	-2.5%	.	.
SMILES	DT40 TDP1 CPT	DT40 TDP1 no CPT	TDP1 block	Gal4-VP16 FLuc	RORgamma inh
COc1ccc(N2CCN(Cc3nc(-c4ccc(C)cc4)no3)CC2)cc1	?	23.1µM*	.	.	.
CCOc1ccccc1NC(=O)c1cc(=O)[nH]c2ccc(S(=O)(=O)N3CCOCC3)cc12	-6.9%	-8.2%	-3.4%	.	.
O=C1CC(=O)N(Cc2ccco2)C(=S)N1	-4.1%	-2.7%	2.51µM*	2.0%	11.7%
CSc1cc(-c2ccccc2)n(C)c(=O)c1C#N	19.0%	?	-12.8%	-10.8%	-30.3%
NS(=O)(=O)c1ccc(NC(=O)COC(=O)C23CC4CC(CC(C4)C2)C3)cc1	?	?	3.5%	?	?
C=CCOC(=O)C1=C(C)NC(=O)NC1c1cn(-c2ccccc2)nc1-c1cccs1 (stereo not given)	?	?	8.0%	-4.8%	32.9%
CN(C)S(=O)(=O)c1ccc(C(=O)NCCN2C(=O)S/C(=C\c3cccnc3)C2=O)cc1	?	?	0.0%	2.0%	-6.3%
CCCSc1nnc(-c2c[nH]c3ccccc23)n1CC	14.6µM*	?	6.9%	7.7%	15.6%
CC(=O)Nc1ccc2c(c1)[nH]c(=O)c1ccccc12	0.82µM*	?	.	.	.
CCCCCC[C@@H]([C@@H](C)O)n1cnc2c(N)ncnc21	?	?	8.5%[56.1 µM]	-24.8%	5.8%
CC(=O)NC(C)(c1ccccc1)c1nc(/C=C/c2ccccc2)cs1 (stereo not given)	?	16.4µM*	.	.	.
O=C(O)CCC(=O)OCCN(Cc1ccc(Oc2ccc([N+](=O)[O-])cc2)cc1)C(=O)C(Cl)Cl	18.4µM*	?	.	.	.
CCOC(=O)c1ccc(NC(=O)c2nc[nH]c2C(=O)N[C@@H](C)C(=O)OC(C)(C)C)cc1	?	?	0.0%	-4.0%	?
COc1ccc(-c2nc(NCCCN(C)C)c3ccccc3n2)cc1	-25.2%	?	.	2.2%	13.2%
O=C(Oc1ccc(Br)cc1)c1cncc(Br)c1	-9.8%	-15.1%	-5.3%	-11.3%	-0.4%
COCCCN(C(=S)Nc1cc(C)cc(C)c1)C(C)c1ccncc1 (stereo not given)	-4.8%	-21.3%	3.5%	?	12.6µM*
CC(C)c1ccc(OCC(=O)N(Cc2ccccc2)c2ccccn2)cc1	23.1µM*	16.4µM*	-13.0%	?	44.6%
CC1(C)CC2CC(C)(CN2Cc2cccc([N+](=O)[O-])c2)C1 (stereo not given)	-24.7%	1.9%	.	-0.1%	8.0%
CSc1ccccc1OCc1cc(C(=O)NCCN2CCCc3ccccc32)no1	?	14.6µM*	8.1%	?	4.8%
CC1CCN(c2ccc3c(c2)S(=O)(=O)c2cccc(C(=O)NCc4cccc(F)c4)c2C3=O)CC1	?	18.4µM*	0.1%	.	.
NS(=O)(=O)c1ccc(CNC(=O)Cc2ccccc2[N+](=O)[O-])cc1	6.4%	-1.5%	3.4%	-4.7%	-24.1%
COc1cccc(C2NC(=S)NC(C)=C2C(=O)c2ccccc2)c1OC (stereo not given)	?	10.3µM*	-2.5%	?	?
O=C(Oc1cccc2c(=O)[nH]ccc12)c1ccccc1	?	?	2.0%	2.9%	?
